These results are taken from PubChem BioAssay (NCI).

This assay can be described thus: NCI Yeast Anticancer Drug Screen. Data for the wt1 strain (AID 149).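 Further: 0% = growth of vehicle-treated wt1 cultures.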 Particulars: S. cerevisiae wt1 strain (SPY 50644) growth inhibition, hits give high values. Here is the method: Growth inhibition of yeast strains with defined genetic alterations is measured as a screen for potential anti-cancer activity. Selected strains with alterations in DNA damage repair or cell cycle control were exposed to compounds and growth inhibition was measured relative to vehicle treated controls. The strain used in this assay is wt1

The panel holds about 79,000 compounds, 15% with a hit somewhere; the sample as a whole holds those more often. Values without a mark were called inactive. Calls of active or inactive are those of the source. No stated cut-off is given here; in the data, active means growth inhibition above about 70%; inactive means the rest.

For the compound `CN(C)CCNC(=Cc1ccc2ccccc2[n+]1C)NCCN(C)C`, the growth inhibition is 0% (at 1.2 µM); -2% (at 3.7 µM); -2% (at 11.0 µM); -1% (at 33.0 µM); 0% (at 100.0 µM).
In the case of `CC(=O)O/N=C1C=C/C(=C(/C#N)c2ccccc2)C=C/1C`, the growth inhibition was 3% (at 1.2 µM); 5% (at 3.7 µM); 24% (at 11.0 µM); 99% (active) (at 33.0 µM); 97% (active) (at 100.0 µM).
Take `O=NC1c2cccc3cccc(c23)C1N=O` (stereo not given): the growth inhibition reads like this: (at 1.2 µM) 3%; (at 3.7 µM) 3%; (at 11.0 µM) 20%; (at 33.0 µM) 38%; (at 100.0 µM) 69%.
With `CCC(C)COC(=O)Nc1cccc(Cl)c1` (stereo not given), the growth inhibition runs as follows: (at 1.2 µM) 1%; (at 3.7 µM) -1%; (at 11.0 µM) 0%; (at 33.0 µM) 6%; (at 100.0 µM) 99% (active).
For `CC1=CC(=C(c2ccc(N)c(C)c2)c2ccc(N)c(C)c2)C=CC1=N`, the growth inhibition (at 1.2 µM) is 8%; the growth inhibition (at 3.7 µM) was 9%; the growth inhibition (at 11.0 µM) is 7%; the growth inhibition (at 33.0 µM) is 6%; the growth inhibition (at 100.0 µM) is 90% (active).
For `CS(=O)(=O)O.[Ag]`, in that order: 77% (active), 99% (active), 99% (active), 99% (active) and 98% (active).
Take `COc1ccc2nc3cccc([N+](=O)[O-])c3c(NCCNCCO)c2c1`: the growth inhibition was -3% (at 1.2 µM); 3% (at 3.7 µM); 20% (at 11.0 µM); 49% (at 33.0 µM); 70% (active) (at 100.0 µM).
For the compound `Oc1ccc(N=Nc2ccc(Cl)cc2)cc1`, the growth inhibition (at 1.2 µM) is -2%; the growth inhibition (at 3.7 µM) was 7%; the growth inhibition (at 11.0 µM) is 52%; the growth inhibition (at 33.0 µM) is 99% (active); the growth inhibition (at 100.0 µM) is 99% (active).
